This note sets out measurements from PubChem BioAssay (Tox21).

Test [1] can be described thus: Nuclear factor erythroid 2-related factor 2/antioxidant responsive element (Nrf2/ARE) small molecule agonists: qHTS cell viability counter screen in human keratinocytes (AID 1919968; active = well fitted curve in the direction sought with a large enough effect in the repeat runs; an effect the other way counts as inactive or inconclusive; note: nearly all actives have a fitted effect of over 55% in size). In a few lines: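 KeratinoSens HaCaT cells, 1,500/well, preincubated 5 h, then exposed to compounds in DMSO for 23 h at 37 C/5% CO2. Viability read as CellTiter-Fluor fluorescence after 1 h, in the same wells as the ARE-luciferase read.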

Test [2] addresses Gonadotropin-releasing hormone receptor (Homo sapiens) (UniProt P30968). Put plainly: Human gonadotropin-releasing hormone receptor (GnRHR) small molecule agonists, calcium flux assay in GnRHR-HEK293 cells (AID 1920063). Note: nearly all actives have a fitted effect of over 35% in size. The essentials: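 HEK293 cells stably expressing human GnRHR were dye-loaded for 1 h at 37 C. Compound was added in agonist mode and fluorescence (Ex/Em 480/540) recorded kinetically for 3 min. Fifteen concentrations, triplicates.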
(A change in cytosolic calcium serves as a functional read-out for many receptors and channels.)

Test [3] addresses KiSS-1 receptor (Homo sapiens) (UniProt Q969F8). Put plainly: Human kisspeptin (KISS1R) small molecule agonists, calcium flux assay in KISS1R-HEK293 cells (AID 1920064; active = well fitted curve in the direction sought with a large enough effect in the repeat runs; an effect the other way counts as inactive or inconclusive). The essentials: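 HEK293 cells stably expressing human KISS1R were loaded with calcium dye for 1 h at 37 C, then given compound; fluorescence (Ex/Em 480/540) was read kinetically for 3 min. Fifteen concentrations, triplicate.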

The nature of test [4]: G protein-coupled receptor (GPCR) small molecule agonists, calcium flux assay: HEK293 wild type cell line counter screen (AID 1920065). In a few lines: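 Wild-type HEK293 cells plated 18 h, loaded with calcium dye 1 h at 37 C, then compounds added in agonist mode (ATP as positive control). Kinetic fluorescence Ex/Em 480/540 recorded 3 min at 1 sec intervals; 15 concentrations, triplicate.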

Test [5] in a line: p53 small molecule agonists, cell-based qHTS assay with human liver microsomes: qHTS cell viability counter screen (AID 1963579). Note: nearly all actives have a fitted effect of over 45% in size. In a few lines:
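After the 460/530 nm beta-lactamase read, CellTiter-Glo was added to the same wells and luminescence measured after 30 min at room temperature, giving viability of p53RE-bla cells treated 16 h with compounds plus microsomes and NADPH.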

Test [6] is described as follows: p53 small molecule agonists, cell-based qHTS assay with rat liver microsomes: qHTS cell viability counter screen (AID 1963580). Note: nearly all actives have a fitted effect of over 45% in size. In a few lines:
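HCT-116 p53RE-bla, 4,000 cells/well, 5 h pre-incubation; cpd + rat liver microsomes 0.5 mg/mL + NADPH 0.5 mg/mL (final); 16 h, 37 C; CellTiter-Glo, 30 min RT; luminescence.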

Test [7] is described as follows: p53 small molecule agonists, cell-based qHTS assay: qHTS cell viability counter screen (AID 1963581). Note: nearly all actives have a fitted effect of over 45% in size. The essentials: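 p53RE-bla HCT-116 cells, compounds added 5 h after plating and incubated 16 h at 37 C. Cytotoxicity measured in the same wells as intracellular ATP by CellTiter-Glo luminescence after 30 min at room temperature.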
A general note: In qHTS, concentration-response curves come from the screen itself.

A short description of test [8]: p53 small molecule agonists, cell-based qHTS assay (AID 1963582; active = well fitted activation curve with a large enough effect in the signal ratio in the repeat runs, not every such curve was filed as active; the % refers to the signal ratio). In a few lines:
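p53RE-bla reporter cells, compounds added in DMSO after 5 h plating, incubated 16 h at 37 C. Beta-lactamase read via 2 h room-temperature LiveBLAzer B/G FRET substrate, fluorescence intensity.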

In test [9] the target is 5-hydroxytryptamine receptor 2A (Homo sapiens) (UniProt P28223). Put plainly: 5-hydroxytryptamine receptor 2A (HTR2A) small molecule antagonists, cell-based qHTS assay (AID 1963586). Note: nearly all actives have a fitted effect of over 45% in size. The essentials: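 Antagonist-mode intracellular calcium assay: DOI (4 nM) added after 5 min compound pre-incubation at room temperature to dye-loaded HTR2A-CHO cells. Fluorescence followed for 3 min, sampled every second.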
5-hydroxytryptamine receptor 2A (Homo sapiens), sequence (P28223 whole entry, looked up): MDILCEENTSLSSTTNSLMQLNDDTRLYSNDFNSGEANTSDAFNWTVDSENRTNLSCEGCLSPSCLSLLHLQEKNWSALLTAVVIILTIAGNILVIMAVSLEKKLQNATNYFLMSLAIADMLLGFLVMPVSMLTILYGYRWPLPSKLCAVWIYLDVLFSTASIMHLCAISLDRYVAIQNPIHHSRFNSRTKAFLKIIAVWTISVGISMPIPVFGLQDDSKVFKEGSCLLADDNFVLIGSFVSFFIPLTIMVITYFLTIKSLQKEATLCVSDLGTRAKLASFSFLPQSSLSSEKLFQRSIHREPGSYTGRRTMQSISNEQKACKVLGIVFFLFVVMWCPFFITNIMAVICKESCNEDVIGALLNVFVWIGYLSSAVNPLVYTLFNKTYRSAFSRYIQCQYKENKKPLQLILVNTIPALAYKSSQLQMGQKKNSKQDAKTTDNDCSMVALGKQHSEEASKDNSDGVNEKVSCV

Test [10] shares this target. Put plainly: 5-hydroxytryptamine receptor 2A (HTR2A) small molecule agonists, cell-based qHTS assay (AID 1963587). Note: nearly all actives have a fitted effect of over 30% in size. Note: potency is the fitted concentration of half-maximal effect. The essentials:
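Kinetic calcium-flux fluorescence (2 min, 1 sec intervals) after compound addition in agonist mode. HTR2A-CHO cells were cultured 18 h, then dye-loaded 1 h at 37 C.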

The target of test [11] is Muscarinic acetylcholine receptor M1 (Homo sapiens) (UniProt P11229). Put plainly: Cholinergic receptor muscarinic 1 (CHRM1) small molecule antagonists, cell-based qHTS assay (AID 1963588). Note: nearly all actives have a fitted effect of over 40% in size. In a few lines:
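CHRM1-CHO calcium-flux assay, antagonist mode. Cells were seeded 18 h, dye-loaded 1 h at 37 C and given compound for 5 min at RT, then acetylcholine was added at 50nM. FDSS fluorescence was read 3 min; 15 concentrations, three runs.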

Test [12] can be described thus: cAMP Responsive Elements (CRE) small molecule agonists, cell-based qHTS assay (AID 1963590). The essentials: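 CRE-bla HEK 293T cells, 2,000/well in DMEM with 10% dialyzed FBS and 25 mM HEPES, pre-incubated 18 h at 37 C, then exposed to compound 3 h at 37 C. Beta-lactamase reporter read with LiveBLAzer B/G FRET substrate after 2 h at room temperature.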
The nature of test [13]: cAMP Responsive Elements (CRE) small molecule antagonists, cell-based qHTS assay (AID 1963591; active = well fitted inhibition curve with a large enough effect in the signal ratio in the repeat runs, not every such curve was filed as active; the % refers to the signal ratio). The essentials:
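CRE-bla HEK293T cells plated 18 h, then given compound plus NKH477 at 0.25 uM final for 3 h at 37C. Beta-lactamase reporter read with LiveBLAzer B/G FRET substrate after 2 h at room temperature.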

Test [14] concerns the target Beta-2 adrenergic receptor (Homo sapiens) (UniProt P07550). Put plainly: Adrenergic beta2 receptor (ADRB2) small molecule antagonists, cell-based qHTS assay (AID 1963592). Note: nearly all actives have a fitted effect of over 50% in size. Note: potency is the fitted concentration of half-maximal effect. In a few lines:
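Cells (CHO, stable ADRB2 overexpression) incubated 18-20hr at 37C; compounds added from DMSO; agonist mix (1nM isoproterenol, 100uM IBMX, 25uM Ro-20-1724) added; 0.5hr RT; d2-cAMP and anti-cAMP-cryptate added; 1hr RT; 665/615 nm read.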

Test [15] has as its target D(2) dopamine receptor (Homo sapiens) (UniProt P14416). Put plainly: Dopamine D2 receptor (DRD2) small molecule agonists, cell-based qHTS assay (AID 1963594). Note: nearly all actives have a fitted effect of over 35% in size. In a few lines: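 cAMP accumulation in DRD2-HEK293 cells measured by HTRF after 1 h detection; compounds added 10 min before NKH477 (200nM […]) forskolin-analogue stimulation, 30 min at room temperature, with Ro20-1724 present at 0.1 mM final.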

The target is the same in test [16]. Put plainly: Dopamine D2 receptor (DRD2) small molecule antagonists, cell-based qHTS assay (AID 1963595; active = well fitted inhibition curve with a large enough effect in the signal ratio in the repeat runs, with a control signal flat; the % refers to the signal ratio). In a few lines: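 Readout: HTRF cAMP, cAMP-d2 competing with cellular cAMP for anti-cAMP cryptate, read after 1 h. Cells: DRD2-HEK293. Conditions: 0.1 mM Ro20-1724, 12 nM quinpirole, 200 nM NKH477, 30 min RT.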
Test [17] is described as follows: p53 small molecule agonists, cell-based qHTS assay with human liver microsomes (AID 1963577).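 Note: p53 response element beta-lactamase reporter cells with liver microsomes plus NADPH.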 In a few lines: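 Steps: plate p53RE-bla cells, incubate 5 h at 37 C; add compound in DMSO; add microsomes (0.5 mg/mL final) and NADPH (0.5 mg/mL final); incubate 16 h at 37 C; add LiveBLAzer, 2 h RT; read fluorescence.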
Test [18] has as its target Muscarinic acetylcholine receptor M1 (Homo sapiens) (UniProt P11229). Put plainly: Cholinergic receptor muscarinic 1 (CHRM1) small molecule agonists, cell-based qHTS assay (AID 1963589). Note: nearly all actives have a fitted effect of over 35% in size. In a few lines:
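CHO cells stably expressing human CHRM1 were loaded with calcium dye for 1 h at 37 C, then compound was added in agonist mode. Intracellular calcium fluorescence was followed kinetically at 1 s intervals. Fifteen concentrations were tested in three independent runs.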

Test [19] has as its target Beta-2 adrenergic receptor (Homo sapiens) (UniProt P07550). Put plainly: Adrenergic beta2 receptor (ADRB2) small molecule agonists, cell-based qHTS assay (AID 1963593).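 Note: CHO cells stably overexpressing human ADRB2.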 The essentials: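 CHO cells stably over-expressing ADRB2 were plated overnight at 37C, then dosed with compounds plus a stimulation mix containing 100uM IBMX and 25uM Ro-20-1724 for 0.5hr at room temperature. cAMP was measured by HTRF competition, 1hr.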

A short description of test [20]: p53 small molecule agonists, cell-based qHTS assay with rat liver microsomes (AID 1963578). The essentials:
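Metabolic activation is supplied by rat liver microsomes with NADPH (each 0.5 mg/mL final). p53RE-bla cells incubate with compound 16 h at 37 C; reporter activity is measured by LiveBLAzer fluorescence.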

Each structure is given as a SMILES string. Records with an inconclusive call do not appear. A structure can be active in one record and inactive in another. Activity calls are given as the source filed them. Unless noted, calls come from the whole dose curve.

KiSS-1 receptor (Homo sapiens), sequence (Q969F8 whole entry, looked up): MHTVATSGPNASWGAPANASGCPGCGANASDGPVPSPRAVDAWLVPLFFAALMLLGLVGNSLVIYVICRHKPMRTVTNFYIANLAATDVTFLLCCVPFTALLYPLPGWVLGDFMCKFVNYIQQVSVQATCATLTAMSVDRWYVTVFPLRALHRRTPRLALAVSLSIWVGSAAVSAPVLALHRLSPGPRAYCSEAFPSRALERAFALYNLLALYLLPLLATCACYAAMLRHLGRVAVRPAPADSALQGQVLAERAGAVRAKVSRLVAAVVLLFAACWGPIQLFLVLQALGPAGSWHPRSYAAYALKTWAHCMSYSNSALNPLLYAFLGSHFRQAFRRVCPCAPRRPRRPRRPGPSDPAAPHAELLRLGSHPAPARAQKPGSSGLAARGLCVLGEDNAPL
D(2) dopamine receptor (Homo sapiens), sequence (P14416 whole entry, looked up): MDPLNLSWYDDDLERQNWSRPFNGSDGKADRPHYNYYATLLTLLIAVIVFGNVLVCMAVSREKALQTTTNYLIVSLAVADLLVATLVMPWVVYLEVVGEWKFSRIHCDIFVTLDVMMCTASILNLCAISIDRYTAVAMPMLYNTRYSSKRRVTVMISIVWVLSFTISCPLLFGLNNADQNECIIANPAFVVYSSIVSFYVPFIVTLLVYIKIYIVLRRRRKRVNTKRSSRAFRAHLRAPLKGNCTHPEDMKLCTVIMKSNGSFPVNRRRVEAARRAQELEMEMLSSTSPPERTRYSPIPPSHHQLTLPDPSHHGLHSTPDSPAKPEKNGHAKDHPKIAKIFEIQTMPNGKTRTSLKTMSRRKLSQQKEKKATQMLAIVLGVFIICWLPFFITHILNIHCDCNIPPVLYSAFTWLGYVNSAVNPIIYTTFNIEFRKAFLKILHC
Gonadotropin-releasing hormone receptor (Homo sapiens), sequence (P30968 whole entry, looked up): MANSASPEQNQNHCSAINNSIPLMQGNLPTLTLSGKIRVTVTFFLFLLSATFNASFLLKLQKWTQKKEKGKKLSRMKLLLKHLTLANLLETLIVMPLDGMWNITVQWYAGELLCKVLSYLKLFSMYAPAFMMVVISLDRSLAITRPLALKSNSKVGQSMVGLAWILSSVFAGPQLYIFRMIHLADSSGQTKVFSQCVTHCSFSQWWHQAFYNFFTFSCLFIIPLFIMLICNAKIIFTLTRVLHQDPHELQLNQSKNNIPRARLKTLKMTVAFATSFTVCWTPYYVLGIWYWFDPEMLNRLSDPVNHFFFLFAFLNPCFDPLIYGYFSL
Beta-2 adrenergic receptor (Homo sapiens), sequence (P07550 whole entry, looked up): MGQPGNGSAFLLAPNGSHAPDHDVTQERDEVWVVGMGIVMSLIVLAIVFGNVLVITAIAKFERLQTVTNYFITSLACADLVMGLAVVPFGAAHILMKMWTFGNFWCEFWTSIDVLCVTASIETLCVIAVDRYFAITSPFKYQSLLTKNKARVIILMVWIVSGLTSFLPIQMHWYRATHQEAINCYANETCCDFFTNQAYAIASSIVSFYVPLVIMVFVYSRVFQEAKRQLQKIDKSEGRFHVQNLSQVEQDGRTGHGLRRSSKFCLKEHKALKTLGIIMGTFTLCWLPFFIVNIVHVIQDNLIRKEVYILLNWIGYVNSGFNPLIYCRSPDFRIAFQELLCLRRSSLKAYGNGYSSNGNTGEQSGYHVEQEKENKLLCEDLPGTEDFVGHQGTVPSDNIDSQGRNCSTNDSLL
Muscarinic acetylcholine receptor M1 (Homo sapiens), sequence (P11229 whole entry, looked up): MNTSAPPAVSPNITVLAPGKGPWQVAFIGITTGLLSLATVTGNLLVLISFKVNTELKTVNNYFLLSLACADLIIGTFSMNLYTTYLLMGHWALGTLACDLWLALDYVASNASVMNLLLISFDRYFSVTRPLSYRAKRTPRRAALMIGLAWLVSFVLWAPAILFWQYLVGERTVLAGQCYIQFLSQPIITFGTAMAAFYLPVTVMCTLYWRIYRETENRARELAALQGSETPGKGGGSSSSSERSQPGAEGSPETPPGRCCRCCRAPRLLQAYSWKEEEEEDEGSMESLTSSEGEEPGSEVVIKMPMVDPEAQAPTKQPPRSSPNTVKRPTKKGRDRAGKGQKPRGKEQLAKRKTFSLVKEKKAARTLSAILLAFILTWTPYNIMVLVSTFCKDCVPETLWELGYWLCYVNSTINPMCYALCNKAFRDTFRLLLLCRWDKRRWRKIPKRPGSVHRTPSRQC

Take `COP(=S)(OC)Oc1cc(Cl)c(Cl)cc1Cl`: the Potency entry in test [1], in test [2], in test [3], in test [4], in [5] and in test [6] was “inactive” in each case. Further, the Potency result in test [7], in test [8], in test [9], in test [10], in test [11] and in test [12] was “inactive” each time. Besides, the Potency entry in test [13], in test [14], in test [15] and in [16] was “inactive” in each case.
As to `O=C/C=C/c1ccccc1`, the Potency entry in test [1], in test [2], in test [3], in test [4], in test [17] and in test [6] was “inactive” throughout. Further, the Potency entry in test [7], in test [12], in [13] and in [14] was “inactive” each time.
As for `Cl`, the Potency entry in test [1], in test [2], in [3], in [4], in test [5] and in test [6] was “inactive” in each case. For the same compound, the Potency result in test [7], in test [9], in [10], in test [18], in test [12] and in [13] was “inactive” each time. Besides, the Potency result in test [14], in test [19], in test [15] and in [16] was “inactive” each time.
`CN=C=S`: the Potency entry in test [1], in test [2], in [3], in test [4], in test [20] and in test [5] was “inactive” in each case. Also, the Potency result in test [6], in [7], in test [8], in test [9], in [11] and in test [18] was “inactive” each time. In addition, the Potency result in test [12], in [13], in test [19], in [15] and in test [16] was “inactive” throughout. Besides, the Potency in [10] was 44 µM (active) and inactive.
Consider `Cn1cc[n+](C)c1` (tested in a mixture with another compound), for which the Potency result in test [1], in test [3], in [4], in test [17], in test [20] and in test [5] was “inactive” throughout. The Potency entry in test [6], in test [7], in test [8], in test [9], in test [10] and in [12] was “inactive” throughout. Further, the Potency entry in [13], in [14], in test [15] and in [16] was “inactive” in each case.
In the case of `COP(=O)(CCC(=O)NCO)OC`, the Potency result in [1], in [2], in test [3], in test [20], in [5] and in test [6] was “inactive” in each case. Also, the Potency result in test [7], in test [8], in test [10], in test [11], in [18] and in [12] was “inactive” each time. For the same compound, the Potency result in test [13], in test [14], in test [15] and in [16] was “inactive” each time.
`COc1ccc(C=O)cc1`: the Potency result in [1], in [2], in test [3], in test [17], in test [20] and in test [5] was “inactive” throughout. In addition, the Potency entry in test [7], in test [8], in [18], in test [12], in test [13] and in test [14] was “inactive” throughout. The Potency result in test [15] and in test [16] was “inactive” each time.
Regarding `OC(c1ccc(Cl)cc1)(c1cncnc1)c1ccccc1Cl` (centres undefined), the Potency entry in test [1], in test [2], in [4], in test [17], in test [20] and in test [5] was “inactive” in each case. In addition, the Potency result in test [6], in [7], in test [8], in [9], in test [10] and in test [11] was “inactive” each time. The Potency entry in [18], in test [12], in [15] and in test [16] was “inactive” throughout. The Potency in test [14] is 69.8 µM (active).
`CSc1nc(NC(C)C)nc(NC(C)C)n1`: the Potency entry in test [1], in test [3], in test [4], in test [20], in test [5] and in test [6] was “inactive” throughout. Moreover, the Potency result in test [8], in test [9], in test [10], in test [11], in [12] and in test [13] was “inactive” throughout. Further, the Potency result in [14], in test [19], in test [15] and in test [16] was “inactive” in each case.
